# Source: PubChem BioAssay AID686977 (Southern Research Specialized Biocontainment Screening …, 2013)
# In all, about 9,400 compounds went through this assay and fewer than 10 were called active. Roughly 5% stayed inconclusive and do not appear here. The list is a sample of the results. Measured potencies and affinities stand elsewhere. A number with no mark means an inactive call. No rule for the calls is given here.
# Experiment: Vibrio cholerae quorum sensing activators, luminescence (AID 686977)
# Settings: V. cholerae quorum sensing reporter, 6 h, hits give high values; dose 50, dose unit µM unless noted
row,Compound,luminescence
1,O=C(c1ccccc1)n1ccc(-c2cnc(-c3ccccc3)s2)n1,0
2,CC1CCc2nn(CC(=O)NCCC3=CCCCC3)cc2C1 (stereo not given),0
3,C=CCn1c(SCc2cccc(C#N)c2)nnc1-c1ccccc1O,360
4,CCCC(c1nnnn1Cc1ccco1)N1CCN(c2cc(Cl)ccc2C)CC1 (stereo not given),0
5,CCCCCn1c(SCc2ccncc2)nc2cc(C(=O)NCc3ccco3)ccc2c1=O,40
6,Cc1ccc(-c2nnc3n2N=C(c2ccccc2)CS3)cc1,0
7,Cc1c(NC(=O)c2cc(CC(C)C)on2)c(=O)n(-c2ccccc2)n1C,0
8,CCOC(=O)CC1C(=O)NCCN1C(=O)NC1CCCCC1 (stereo not given),0
9,CCn1c(SCC(=O)NCc2ccco2)nc2c(c1=O)SC(C)C2 (stereo not given),0
10,CCCc1[nH]nc2c1C(C1CCCCC1)C(C#N)=C(N)O2 (stereo not given),0
11,CC(C)Cn1c(SC(C)C(=O)Nc2ccc3c(c2)OCCO3)nc2ccccc2c1=O (stereo not given),40
12,Cc1cccc(NC(=O)C2CC(=O)n3cnnc3S2)c1 (stereo not given),40
13,COCCn1c(SCc2nc3ccccc3c(=O)[nH]2)nnc1-c1ccncc1,40
14,COc1ccc2ccc(Oc3ncccn3)cc2c1,200
15,CCOC(=O)N1CCC(Nc2c(N3CCN(c4cc(Cl)ccc4C)CC3)c(=O)c2=O)CC1,0
16,Cc1nc(-c2cccc(NS(=O)(=O)c3ccccc3)c2)cs1,160
17,CC1(C)N=C(N)N=C(N)N1c1cccc(C(=O)O)c1,0
18,CCOC(=O)c1sc(NCc2ccco2)c(-c2nc3ccccc3s2)c1N,0
19,N#CC1(c2ccccc2)CCCN1C(=O)c1ccccc1Cl (stereo not given),0
20,Cn1c(=O)oc2cc(S(=O)(=O)N3CCCc4ccccc43)ccc21,40
21,CC1CCc2cc(F)ccc2N1C(=O)c1cnc2sccn2c1=O (stereo not given),0
22,COc1ccc(-c2nc(CS(=O)CC(=O)N3CCCC3)c(C)o2)cc1 (stereo not given),0

row,Compound,luminescence
1,CC(C)(C)c1nc2ccccc2c2nnc(SCC(=O)Nc3nccs3)n12,80
2,COc1ccc(NC(=O)CSc2nccn2-c2cccc(OC)c2)cc1,0
3,Nc1nnnn1/N=C/c1ccccc1C(F)(F)F,40
4,Cc1c(Cl)cccc1NC(=O)c1cc(-c2ccccc2O)n[nH]1,0
5,COc1ccc(N/N=C(\C=N\O)C(=O)c2ccc(OC)cc2)cc1,0
6,CCOC(=O)CSc1ccc(-c2nc3ccccc3[nH]2)cn1,0
7,Cc1nc(C)c(C(=O)C2=C(O)C(=O)N(CCN3CCOCC3)C2c2ccco2)s1 (stereo not given),0
8,CC(C)OC(=O)c1nnc(Cc2ccc(F)cc2)o1,0
9,CC(NC(=O)c1ccccc1Br)c1ccc2c(c1)CCCC2 (stereo not given),40
10,Cc1ccc(C(=O)CC(C(=O)O)c2cn(CCC#N)c3ccccc23)cc1 (stereo not given),40
11,CCC(C)c1ccc(-c2cc(C(=O)OCC(=O)Nc3cc(C)on3)c3ccccc3n2)cc1 (stereo not given),0
12,CCc1cccc(C)c1NC(=O)CN1C(=O)c2ccccc2S1(=O)=O,200
13,N#Cc1nc(-c2cccc3ccccc23)oc1N1CCCCC1,0
14,Cc1ccn2cc(CCNC(=O)C3CCCCC3)nc2c1,0
15,Cc1c(NC(=O)CSc2nnc3sc4ccccc4n23)c(=O)n(-c2ccccc2)n1C,40
16,COC(=O)/C(=C\Nc1ccccc1N)c1ncc(C(F)(F)F)cc1Cl,40
17,COc1ccc(C(=O)NC(Cc2ccccc2)c2ccc3c(c2)OCCCO3)cc1 (stereo not given),0
18,O=C(O)c1ccc(NS(=O)(=O)c2cccc3cccnc23)cc1,0
19,CCCNS(=O)(=O)c1ccc(CCC(=O)N2CCN(c3ccc(OC)cc3)CC2)cc1,0
20,O=C(c1ccco1)N1CCN=C1SCc1ccccc1Cl,0
21,Oc1c(C(c2cccs2)N2CCN(c3cccc(Cl)c3)CC2)sc2ncnn12 (stereo not given),40
22,COc1ccc(C(=O)NCCn2cc(SCC(=O)NCc3ccco3)c3ccccc32)cc1,0

row,Compound,luminescence
1,CCn1c(SCC(=O)NCCc2ccccc2)nnc1-c1ccco1,0
2,COc1cc(OC)cc(-c2cc(N)n(S(=O)(=O)Cc3ccccc3)n2)c1,40
3,CCC(=O)N=c1sc2c(C)cc(C)cc2n1CC(=O)OC,0
4,Cc1ccc2[nH]c(=O)c(CN(CCCN(C)C)C(=O)Nc3ccc(Cl)cc3)cc2c1,0
5,CC(=O)c1sc(NC(=O)c2ccccc2F)nc1C,80
6,CC(C)N(Cc1nc(-c2ccccc2)no1)C(=O)c1ccc(Cl)cc1,0
7,O=C(O)C1CCC(=O)N(C2CCCCC2)C1c1ccccc1 (stereo not given),0
8,Cc1ccn(CCSCC(=O)O)n1,0
9,CCc1ccc(-c2cc(C(F)(F)F)n3nc(C(=O)Nc4c(C)nn(Cc5ccccc5C)c4C)cc3n2)s1,0
10,Cc1cccc2cc(CN(Cc3cccs3)Cc3nnnn3Cc3ccccc3)c(=O)[nH]c12,0
11,CC(=O)c1cccc(N(CC(=O)O)S(C)(=O)=O)c1,40
12,CCN(CC)CCN1C(=O)C(=O)/C(=C(/O)c2c(C)[nH]c(C(=O)OC)c2C)C1c1cccs1 (stereo not given),0
13,COc1ccc2nc(SCc3nc(N)nc(Nc4ccccc4)n3)[nH]c2c1,40
14,CCOc1ccc(N(CC(=O)NC(C)(C)C)C(=O)c2ccco2)cc1,40
15,CCOC(=O)c1c(C)c(C(=O)NCC2CCCO2)c(C)n1CC (stereo not given),0
16,O=C(NCCC1=CCCCC1)c1ccc(F)c(S(=O)(=O)N2CCOCC2)c1,0
17,BrC(=C\c1ccccc1)/C=N/N1CCN(Cc2ccccc2)CC1,0
18,COC(=O)c1c(C)[nH]c(C)c1-c1ccccc1Cl,0
19,CCOC(=O)C(=CNc1cc(C)nn1-c1ccc(C)cc1)C(=O)OCC,40
20,CCc1nc(SCC(N)=O)c2c(=O)n(C)c(=O)n(C)c2n1,40
21,COC(=O)c1ccc(Oc2ccc(C(C)(C)C)cc2)c([N+](=O)[O-])c1,0
